LASV entry inh = Lassa virus entry inhibition. Potency, µM (titrated, usually from 37.9 µM), hits mostly inhibitors. Lassa virus pseudotype entry inhibition, cell reporter. AID 540256. 1.2% of 300,000 active; calls by dose curve; tested in HEK293 cells; note: nearly all actives have a fitted effect of over 50% in size
FMDV inh = antivirals against foot and mouth disease virus. 1.2% of 410,000 active. FMDV antiviral cell-based qHTS. Potency, µM (top dose mostly 57.9 µM), hits mostly inhibitors; calls by dose curve; tested in HEK293T cells; note: read-out not given here; nearly all actives have a fitted effect of over 45% in size
HCMV inh = human cytomegalovirus inhibition | HFF cells, HCMV-luciferase reporter, 72 h; stronger effect = lower value | activity change, negative = inhibition, % at 57.5 µM | 4.5% of 410,000 active; in the data active = activity change below about -60%; inconclusive = no clear call, values can overlap the other calls; inactive = above about -39%
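HFF cells seeded 16 h at 37C, treated with compounds, infected with luciferase-reporter HCMV at MOI 1 PFU/cell; luciferase read at 72 h post infection, normalized to buffer-only and Salinomycin controls.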
Marburg entry inh = blocks Marburg virus binding to or entry into cells | Potency, µM (titrated, usually from 37.8 µM), most hits filed as inhibitors | Marburg virus pseudotyped entry inhibition, cell reporter | 1.8% of 300,000 active; calls by dose curve; tested in HEK293 cells
Each line names hits and unclear results; the compound was inactive in the other large screens; ! = not confirmed by another sample. Shown are actives, neighbours in structure and some others; about 6.2% of the full set was active somewhere.

COc1ccc2sc(N(CCN(C)C)C(=O)/C=C/c3cccs3)nc2c1	FMDV inh inconclusive, HCMV inh -76 (no result: LASV entry inh, Marburg entry inh)
CN(C(=O)COC(=O)/C=C/c1cccc([N+](=O)[O-])c1)C1CCS(=O)(=O)C1 (configuration not stated)	Marburg entry inh 3.5µM
Cc1c(N=C2C=C(Br)C(=O)C(Br)=C2)c(=O)n(-c2ccccc2)n1C	none
C[C@H]1CCCCO[C@H](CN(C)CC2CCCCC2)[C@@H](C)CN([C@@H](C)CO)C(=O)c2cc(NS(=O)(=O)c3ccccc3)ccc2O1	HCMV inh -62.9 (no result: LASV entry inh, Marburg entry inh)
c1ccc(COc2ccc(-c3cc4nc(NCc5ccc6c(c5)OCO6)ccn4n3)cc2)cc1	HCMV inh -64 (no result: LASV entry inh, Marburg entry inh)
Cc1ccccc1C(=O)Nc1nc(-c2ccc(Br)cc2)ns1	FMDV inh inconclusive, HCMV inh -95
C[C@@H]1O[C@@H](O[C@H]2C[C@@H](O)[C@]3(CO)[C@@H]4C(CC[C@]3(O)C2)[C@@]2(O)CC[C@H](C3=CC(=O)OC3)[C@@]2(C)C[C@H]4O)[C@H](O)[C@H](O)[C@H]1O (some centres not stated)	FMDV inh inconclusive, Marburg entry inh 0.0316µM (no result: LASV entry inh, HCMV inh)
CCOC(=O)c1ccc(NC(=O)Nc2ccc3c4c(cccc24)C(=O)N3CC)cc1	Marburg entry inh inconclusive
CC(C)CN1CCNC(=O)C1CC(=O)NCCc1cnn(-c2ccccc2)c1 (configuration not stated)	none
CCOC(=O)c1c(C=O)c(C)n(Cc2ccc(Cl)cc2)c1C	FMDV inh inconclusive
COc1ccc(/C=N/NC(=O)c2ccccc2Cl)cc1CSc1nc2ccccc2s1	LASV entry inh 13µM, HCMV inh inconclusive, Marburg entry inh inconclusive
O=C(Nc1nc2cc3c(cc2s1)OCCO3)C1=COCCO1	FMDV inh 3.98µM, HCMV inh active (no result: LASV entry inh, Marburg entry inh)
Cc1ccc(S(=O)(=O)N2CCN(c3ncnc4scc(-c5ccc(F)cc5)c34)CC2)cc1	FMDV inh inconclusive, Marburg entry inh inconclusive
N#Cc1cccc(C(Br)S(=O)(=O)c2ccccc2)c1 (configuration not stated)	HCMV inh -91 (no result: LASV entry inh, Marburg entry inh)
CC(=O)c1ccc2noc(-c3cccc(F)c3)c2c1	HCMV inh inconclusive
c1ccc(CCc2nn3c(Cn4cnc5ccccc54)nnc3s2)cc1	LASV entry inh inconclusive, FMDV inh inconclusive
Cc1ccc(SCCNC(=O)c2ccc(C)c(S(=O)(=O)Nc3cccc(C)c3)c2)cc1	LASV entry inh inconclusive, HCMV inh -70, Marburg entry inh inconclusive (no result: FMDV inh)
COc1cc(C)ccc1OCc1cc(C(=O)NC2CCOCC2)no1	none (no result: LASV entry inh, Marburg entry inh)
CCN1CCN(C(=O)c2ccc3nc(-c4ccccc4)c(-c4ccccc4)nc3c2)CC1	none
CC(=O)c1cc(C(=O)NC2CCCc3c2cnn3-c2cc(C)cc(C)c2)[nH]n1 (configuration not stated)	none
O=C(O)c1ccc(COc2ccc3ccccc3c2)o1	none (no result: LASV entry inh, Marburg entry inh)
COc1c(/C=N/Nc2ccc([N+](=O)[O-])cc2[N+](=O)[O-])c(C)nn1-c1ccccc1	none
Cn1c(SCC(=O)N2CCCc3ccccc32)nnc1-c1ccco1	Marburg entry inh inconclusive
Cc1ccc(Cn2c(=O)c3ccccc3n3c(CCC(=O)NCCN4CCOCC4)nnc23)cc1	none (no result: HCMV inh)
O=C(CSCc1ccc(F)cc1)N1CCN(c2ccc(F)cc2)CC1	FMDV inh inconclusive
Fc1ccc(C(CCCn2nnc(-c3cccnc3)n2)c2ccc(F)cc2)cc1	FMDV inh inconclusive, HCMV inh -76.1, Marburg entry inh inconclusive
COc1ccc(S(=O)(=O)Nc2ccc3c(c2)N(C(C)=O)CCC3)cc1OC	none
Cc1cccc(N2CCN(C(=O)c3ccc(CS(=O)c4cccc(Cl)c4)o3)CC2)c1C (configuration not stated)	LASV entry inh inconclusive, FMDV inh inconclusive, HCMV inh -86.9 (no result: Marburg entry inh)
CCCCCCNC(=O)O[C@H]1Cn2c(=O)ccc(=O)n2[C@@H]2CN(S(=O)(=O)c3ccc(C)cc3)C[C@]12O	FMDV inh 18µM, HCMV inh -89 (no result: LASV entry inh, Marburg entry inh)
CCn1c(CN2CCC(C)CC2)nc2cc(NC(=O)COc3ccc(Cl)c(C)c3)ccc21	LASV entry inh inconclusive, FMDV inh 18µM, HCMV inh inconclusive, Marburg entry inh inconclusive
Cc1ccc(S(=O)(=O)/N=C2/C=C(Sc3ncn[nH]3)C(=O)c3ccccc32)cc1	LASV entry inh 2.9µM, Marburg entry inh inconclusive (no result: HCMV inh)
COc1ccccc1CCN1CCCC(CN(C)CC(C)(C)CO)C1 (configuration not stated)	LASV entry inh inconclusive, Marburg entry inh 13µM
CCCCCC(O)(c1ccc(OC)cc1)C(CN1CCOCC1)c1ccccc1 (configuration not stated)	LASV entry inh inconclusive, HCMV inh -61, Marburg entry inh inconclusive
COCCCNC(=O)C(=O)NCC(c1ccc2c(c1)OCO2)N1CCOCC1 (configuration not stated)	HCMV inh -113 (no result: Marburg entry inh)
Fc1ccc(/C=N/n2c(C3CCCCC3)n[nH]c2=S)cc1	none (no result: LASV entry inh, Marburg entry inh)
CCOc1cnc(-c2c(-c3c(F)cccc3Cl)noc2C)o1	none
CCCCN1C(=O)Cc2c1nc(N)c1c(N)nc(N(CCC)CCC)c(C#N)c21	none
CCOC(=O)CSc1nnc([C@H](CC(C)C)NC(=O)OC(C)(C)C)o1	none
COc1ccc(/C=C/c2c([N+](=O)[O-])c(=O)n(C)c(=O)n2C)cc1OC	Marburg entry inh inconclusive (no result: FMDV inh)
CCc1nc2cccnc2n1-c1ccc(CC(=O)Nc2ccccc2Cl)cc1	FMDV inh inconclusive, HCMV inh inconclusive (no result: Marburg entry inh)
CC1C/C(=C/c2ccccn2)C(=O)/C(=C/c2ccccn2)C1 (configuration not stated)	LASV entry inh 3.98µM, FMDV inh 6.31µM, Marburg entry inh inconclusive (no result: HCMV inh)
CCc1cccc(NS(=O)(=O)c2ccc3c(c2)CC(C)N3C(=O)C2CC2)c1 (configuration not stated)	HCMV inh -80 (no result: Marburg entry inh)
N#Cc1c(NC(=O)c2ccccc2Cl)n(Cc2ccccc2)c2nc3ccccc3nc12	LASV entry inh inconclusive, HCMV inh -70
Cn1c(Sc2ccc(Br)cc2)c(C=O)c2ccccc21	LASV entry inh 10µM, FMDV inh inconclusive, Marburg entry inh inconclusive
Cc1ccccc1NC(=O)c1c(NC(=O)Cc2ccccc2)sc2c1CCC2	none (no result: Marburg entry inh)
O=C1NC[C@H](CCCCN2CCN(CCc3ccccc3)C(=O)C2=O)N(CCc2ccccc2)C1=O	none (no result: LASV entry inh, Marburg entry inh)
O=C(NC12CC3CC(CC(C3)C1)C2)c1ccc([N+](=O)[O-])o1	FMDV inh inconclusive, HCMV inh -69.8 (no result: LASV entry inh, Marburg entry inh)
Cc1nc2c(-c3ccccc3)c(C)[nH]n2c(=O)c1Cc1ccc(Br)cc1	LASV entry inh inconclusive, FMDV inh inconclusive, HCMV inh -97, Marburg entry inh inconclusive
Cn1c(SCC(=O)Nc2ccccc2)nc2ccccc2c1=O	LASV entry inh inconclusive, HCMV inh inconclusive, Marburg entry inh 4µM
C/C(CC(=O)Nc1ccc(Cl)c(C(F)(F)F)c1)=N\NC(=O)c1cccc(O)c1	LASV entry inh inconclusive, Marburg entry inh inconclusive
C=CCN1C(c2ccc(Br)cc2)=CS/C1=C(\C#N)c1nnc(N2CCOCC2)n1-c1ccccc1	LASV entry inh inconclusive, FMDV inh inconclusive, Marburg entry inh inconclusive
Cc1ccc(-c2cc(C(=O)N3CCCC3)no2)cc1	LASV entry inh inconclusive, Marburg entry inh inconclusive (no result: FMDV inh)
CC(=O)NC(c1cc(Cl)c2cccnc2c1O)C1CC1 (configuration not stated)	HCMV inh -97.4 (no result: LASV entry inh, Marburg entry inh)
COc1cc(-c2cc(C(=O)Nc3ccccc3N3CCOCC3)c3ccccc3n2)cc(OC)c1OC	LASV entry inh inconclusive, FMDV inh inconclusive, Marburg entry inh inconclusive
Cc1ccc([C@H]2C[C@@H](n3cc(C4CC4)nn3)[C@H](O)CN2CC2CCCCC2)cc1	Marburg entry inh inconclusive (no result: LASV entry inh)
Cc1ccc(-n2nnnc2SCC(=O)Nc2ccccc2N2CCCCC2)cc1C	LASV entry inh inconclusive, Marburg entry inh 13µM
COCCCN(C(=S)NC(=O)C12CC3CC(CC(C3)C1)C2)c1c(N)n(Cc2ccccc2)c(=O)[nH]c1=O	none
C/C(N)=C(/C#N)C(=O)CSc1nn(-c2ccc(Cl)cc2)c(=S)s1	none (no result: LASV entry inh, Marburg entry inh)

Assay outcomes (PubChem)
